Measured values published in ChEMBL document CHEMBL1201862, “PubChem BioAssay data set” (2004).
Among all 350,000 compounds or so, about 31,000 (8.9%) were called active. Another 15% or so got no clear call; they are omitted. The calls are words filed in the database; no cut-off is given here. Shown is part of a subset that was picked to be rich in actives.

These compounds were tested against T1, Histone-lysine N-methyltransferase EHMT2 (Homo sapiens) (UniProt Q96KQ7) (assay: qHTS Assay for Inhibitors of Histone Lysine Methyltransferase G9a. [Related pubchem assays (depositor defined):AID504404]).
T1 sequence (whole entry): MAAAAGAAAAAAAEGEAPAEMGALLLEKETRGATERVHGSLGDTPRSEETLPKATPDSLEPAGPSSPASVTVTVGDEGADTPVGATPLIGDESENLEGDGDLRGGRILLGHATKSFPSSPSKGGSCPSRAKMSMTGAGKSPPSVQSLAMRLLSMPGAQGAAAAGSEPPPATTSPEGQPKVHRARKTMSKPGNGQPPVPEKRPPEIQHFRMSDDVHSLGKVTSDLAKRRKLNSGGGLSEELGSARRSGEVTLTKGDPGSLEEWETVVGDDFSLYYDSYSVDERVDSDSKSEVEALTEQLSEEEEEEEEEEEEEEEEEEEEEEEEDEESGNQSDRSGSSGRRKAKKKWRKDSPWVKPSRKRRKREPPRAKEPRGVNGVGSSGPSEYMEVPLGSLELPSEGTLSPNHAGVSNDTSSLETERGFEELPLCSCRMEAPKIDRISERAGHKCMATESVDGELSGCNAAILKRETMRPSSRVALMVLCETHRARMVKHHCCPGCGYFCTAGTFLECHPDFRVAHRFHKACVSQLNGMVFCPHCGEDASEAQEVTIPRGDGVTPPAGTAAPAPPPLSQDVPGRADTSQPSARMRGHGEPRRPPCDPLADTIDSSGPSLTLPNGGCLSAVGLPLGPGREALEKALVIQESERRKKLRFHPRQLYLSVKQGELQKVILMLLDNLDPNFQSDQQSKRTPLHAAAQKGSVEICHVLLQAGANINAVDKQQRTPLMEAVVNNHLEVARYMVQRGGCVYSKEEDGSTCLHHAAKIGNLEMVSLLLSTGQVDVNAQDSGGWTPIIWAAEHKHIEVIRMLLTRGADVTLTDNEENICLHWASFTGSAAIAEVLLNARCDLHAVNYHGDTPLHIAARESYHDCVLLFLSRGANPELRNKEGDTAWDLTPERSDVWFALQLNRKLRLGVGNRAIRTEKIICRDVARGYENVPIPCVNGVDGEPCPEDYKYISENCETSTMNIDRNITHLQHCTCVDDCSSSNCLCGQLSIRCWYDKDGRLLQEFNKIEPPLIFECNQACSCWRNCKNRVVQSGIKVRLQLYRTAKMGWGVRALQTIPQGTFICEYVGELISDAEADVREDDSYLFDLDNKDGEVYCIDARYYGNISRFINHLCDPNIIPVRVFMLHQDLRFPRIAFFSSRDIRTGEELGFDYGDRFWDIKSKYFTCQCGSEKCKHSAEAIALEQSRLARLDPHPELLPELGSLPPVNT
Type: functional

How did the Potency turn out when `Cl[Te]1(Cl)OCCO1` was run?
The Potency was 7.94 µM (active).
